Values joined by “and” are separate entries in the source; they are usually repeats but may differ in a detail not shown here. Identical values can stand only once. More than one record can exist for a structure, and the calls need not agree. Active and inactive are the calls of the source. How the source made its calls: active means hit-call score of the fitted dose curve at least 0.9, where 1 is the maximum; inactive means score below 0.9.
Experiments:
[1] = read-out: Vascular endothelial growth factor receptor 2 (Homo sapiens) (UniProt P35968); assay: BSK_4H_VEGFRII: BioMAP Diversity Plus: 4H Assay for Vascular endothelial growth factor receptor 2 (VEGFR2) Biomarker Activity (AID 2283031); conditions: primary human endothelial cells (HUVEC); actives raise or lower the signal;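 on AC50: cell-surface VEGFR2 protein level quantified by ELISA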
Summary of the method: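 Measured by ELISA after 24 h of compound treatment: VEGFR2 on primary human umbilical vein endothelial cells, fitted in both directions relative to DMSO. Parallel cultures received SRB staining (560 nm) for overt cytotoxicity.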

[2] = read-out: Human Leukocyte Antigen - DR isotype (HLADR), HLA-DRA (gene 3122); assay: BSK_BE3C_HLADR: BioMAP Diversity Plus: BE3C Assay for Human Leukocyte Antigen - DR isotype (HLADR) Biomarker Activity (AID 2283032); conditions: primary human bronchial epithelial cells; actives raise or lower the signal
Summary of the method: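 ELISA read-out of HLA-DR on human lung bronchial epithelial primary cells, measured 24 h post-dosing. Both increases and decreases were scored relative to DMSO vehicle.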

[3] = read-out: Vascular cell adhesion molecule 1 (VCAM1), VCAM1 (gene 7412); assay: BSK_4H_VCAM1: BioMAP Diversity Plus: 4H Assay for Vascular cell adhesion molecule 1 (VCAM1) Biomarker Activity (AID 2283033); conditions: primary human endothelial cells (HUVEC); actives raise or lower the signal
Summary of the method: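 ELISA read-out of VCAM-1 on human umbilical vein endothelium 24 hours after chemical dosing; gain or loss of signal was fitted relative to DMSO, with sulforhodamine B staining of parallel cultures flagging overt cytotoxicity.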

[4] = read-out: Interferon-gamma inducible Protein 10 (IP10), CXCL10 (gene 3627); assay: BSK_BE3C_IP10: BioMAP Diversity Plus: BE3C Assay for Interferon-gamma inducible Protein 10 (IP10) Biomarker Activity (AID 2283034); conditions: primary human bronchial epithelial cells; actives raise or lower the signal
Summary of the method: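 Chemical is dosed onto human lung bronchial epithelial primary cells, cultures are incubated 24 h, and IP-10 is then quantified by ELISA. Gain or loss of signal is fitted in both directions relative to DMSO.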

[5] = read-out: Monokine induced gamma interferon (MIG), CXCL9 (gene 4283); assay: BSK_BE3C_MIG: BioMAP Diversity Plus: BE3C Assay for Monokine induced gamma interferon (MIG) Biomarker Activity (AID 2283035); conditions: primary human bronchial epithelial cells; actives raise or lower the signal
Summary of the method: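 ELISA read-out of MIG in human lung bronchial epithelial primary cultures, 24 h post-dosing. Bidirectional curve fit vs DMSO baseline.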

[6] = read-out: Transforming growth factor beta 1 (TGFb1), TGFB1 (gene 7040); assay: BSK_BE3C_TGFb1: BioMAP Diversity Plus: BE3C Assay for Transforming growth factor beta 1 (TGFb1) Biomarker Activity (AID 2283036); conditions: primary human bronchial epithelial cells; actives raise or lower the signal
Summary of the method: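 Primary human lung bronchial epithelial cells; compound exposure 24 h; TGF-b1 by ELISA; bidirectional fit, DMSO baseline. Parallel SRB total-protein staining for cytotoxicity.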

[7] = read-out: Plasminogen activator inhibitor-1 (PAI1), SERPINE1 (gene 5054); assay: BSK_BE3C_PAI1: BioMAP Diversity Plus: BE3C Assay for Plasminogen activator inhibitor-1 (PAI1) Biomarker Activity (AID 2283037); conditions: primary human bronchial epithelial cells; actives raise or lower the signal
Summary of the method: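 Primary human lung bronchial epithelial cells; chemical dosing; 24 h; PAI-1 measured by ELISA; bidirectional fit referenced to DMSO as negative control.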

[8] = read-out: Urokinase-type plasminogen activator receptor (uPAR), PLAUR (gene 5329); assay: BSK_BE3C_uPAR: BioMAP Diversity Plus: BE3C Assay for Urokinase-type plasminogen activator receptor (uPAR) Biomarker Activity (AID 2283039); conditions: primary human bronchial epithelial cells; actives raise or lower the signal
Summary of the method: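 Human bronchial epithelial primary cells; chemical exposure 24 h; uPAR by ELISA; bidirectional fit vs DMSO control.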

[9] = read-out: Interleukin-6 (IL6), IL6 (gene 3569); assay: BSK_CASM3C_IL6: BioMAP Diversity Plus: CASM3C Assay for Interleukin-6 (IL6) Biomarker Activity for (AID 2283040); conditions: primary human coronary artery smooth muscle cells; actives raise or lower the signal
[10] = read-out: Tissue plasminogen activator (tPA), PLAT (gene 5327); assay: BSK_BE3C_tPA: BioMAP Diversity Plus: BE3C Assay for Tissue plasminogen activator (tPA) Biomarker Activity (AID 2283041); conditions: primary human bronchial epithelial cells; actives raise or lower the signal
Summary of the method: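 Primary human lung bronchial epithelial cultures receive test chemical; after 24 h, tPA is quantified by ELISA, and gain or loss of signal is fitted bidirectionally relative to DMSO baseline.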

[11] = read-out: Interleukin-8 (IL8), CXCL8 (gene 3576); assay: BSK_CASM3C_IL8: BioMAP Diversity Plus: CASM3C Assay for Interleukin-8 (IL8) Biomarker Activity (AID 2283042); conditions: primary human coronary artery smooth muscle cells; actives raise or lower the signal;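 further: IL-8 protein level quantified by ELISA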
[12] = read-out: Human Leukocyte Antigen - DR isotype (HLADR), HLA-DRA (gene 3122); assay: BSK_CASM3C_HLADR: BioMAP Diversity Plus: CASM3C Assay for Human Leukocyte Antigen - DR isotype (HLADR) Biomarker Activity (AID 2283043); conditions: primary human coronary artery smooth muscle cells; actives raise or lower the signal;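 further: cell-surface HLA-DR protein level quantified by ELISA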
[13] = read-out: Macrophage colony-stimulating factor (MCSF), CSF1 (gene 1435); assay: BSK_CASM3C_MCSF: BioMAP Diversity Plus: CASM3C Assay for Macrophage colony-stimulating factor (MCSF) Biomarker Activity (AID 2283044); conditions: primary human coronary artery smooth muscle cells; actives raise or lower the signal;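 further: M-CSF protein amount quantified by ELISA after 24 h exposure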
[14] = read-out: Low-density lipoprotein receptor (LDLR), LDLR (gene 3949); assay: BSK_CASM3C_LDLR: BioMAP Diversity Plus: CASM3C Assay for Low-density lipoprotein receptor (LDLR) Biomarker Activity (AID 2283045); conditions: primary human coronary artery smooth muscle cells; actives raise or lower the signal;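 further: LDLR protein level on the cell surface quantified by ELISA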
[15] = read-out: Monocyte Chemoattractant Protein-1 (MCP1), CCL2 (gene 6347); assay: BSK_CASM3C_MCP1: BioMAP Diversity Plus: CASM3C Assay for Monocyte Chemoattractant Protein-1 (MCP1) Biomarker Activity (AID 2283046); conditions: primary human coronary artery smooth muscle cells; actives raise or lower the signal;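 further: MCP-1 level quantified by ELISA 24 h after dosing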
[16] = BSK_CASM3C_Proliferation: Cell Proliferation Assessment in the BioMAP Diversity Plus: CASM3C Assay (AID 2283047); conditions: primary human coronary artery smooth muscle cells;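 further: sulforhodamine B total protein stain as relative cell number at 560 nm; sub-confluent cells exposed 48 h before staining; fitted both ways against DMSO so gain or loss of cell number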
[17] = read-out: Monokine induced gamma interferon (MIG), CXCL9 (gene 4283); assay: BSK_CASM3C_MIG: BioMAP Diversity Plus: CASM3C Assay for Monokine induced gamma interferon (MIG) Biomarker Activity (AID 2283048); conditions: primary human coronary artery smooth muscle cells; actives raise or lower the signal;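 further: MIG protein level measured by ELISA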
[18] = read-out: serum amyloid A (SAA), SAA1 (gene 6288); assay: BSK_CASM3C_SAA: BioMAP Diversity Plus: CASM3C Assay for serum amyloid A (SAA) Biomarker Activity (AID 2283049); conditions: primary human coronary artery smooth muscle cells; actives raise or lower the signal;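 further: SAA protein level quantified by ELISA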
[19] = BSK_CASM3C_SRB: Viability Assessment in the BioMAP Diversity Plus: CASM3C Assay (AID 2283050); conditions: primary human coronary artery smooth muscle cells;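 further: total protein by SRB staining as cytotoxicity measure in parallel cultures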
[20] = read-out: urokinase plasminogen activator (uPA), PLAU (gene 5328); assay: BSK_BE3C_uPA: BioMAP Diversity Plus: BE3C Assay for urokinase plasminogen activator (uPA) Biomarker Activity (AID 2283038); conditions: primary human bronchial epithelial cells; actives raise or lower the signal
Summary of the method: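 ELISA for uPA on human primary bronchial epithelial cultures 24 h post-treatment, gain or loss against DMSO. Parallel SRB staining (0.1% after 10% TCA fixation, 560 nm) assessed overt cytotoxicity.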

Measured: AC50

COc1nc(C)nc(NC(=O)NS(=O)(=O)c2ccccc2CCC(F)(F)F)n1
inactive: [1] | [2] | [3] | [4] | [5] | [6] | [7] | [8] | [9] | [10] | [11] | [12] | [13] | [14] | [15] | [16] | [17] | [18] | [19]

Oc1ccccc1-c1ccccc1
inactive: [1] | [2] | [3] | [4] | [5] | [6] | [7] | [8] | [9] | [10] | [11] | [12] | [13] | [14] | [15] | [16] | [17] | [18] | [19]

COc1ccc(C(c2ccc(OC)cc2)C(Cl)(Cl)Cl)cc1
active: [1] 31.2 µM | [2] 17.4 µM | [3] 25.1 µM | [4] 32.8 µM | [7] 14.3 µM | [9] 14 µM | [16] 15.1 µM | [19] 18.4 µM
inactive: [5] | [6] | [8] | [10] | [11] | [12] | [13] | [14] | [15] | [17] | [18]

CCCN(CCC)c1c([N+](=O)[O-])cc(S(N)(=O)=O)cc1[N+](=O)[O-]
active: [2] 35 µM [middle of 4 runs] | [3] 38.1 µM [middle of 4 runs] | [4] 36.9 µM [middle of 4 runs] | [5] 38.4 µM [middle of 4 runs] | [6] 31.3 µM and 31.1 µM and 36.7 µM | [7] 34.2 µM [middle of 4 runs] | [20] 33.6 µM [middle of 4 runs] | [8] 38.1 µM [middle of 4 runs] | [9] 35.2 µM [middle of 4 runs] | [10] 30.3 µM [middle of 4 runs] | [11] 33.5 µM [middle of 4 runs] | [12] 34.4 µM [middle of 4 runs] | [13] 36.1 µM [middle of 4 runs] | [14] 39.7 µM | [15] 37.1 µM [middle of 4 runs] | [16] 35.1 µM [middle of 4 runs] | [17] 34.7 µM [middle of 4 runs] | [18] 37.1 µM [middle of 4 runs] | [19] 35.6 µM [middle of 4 runs]
inactive: [14]

COC(=O)N(OC)c1ccccc1COc1ccn(-c2ccc(Cl)cc2)n1
active: [2] 3.97 µM | [4] 8.98 µM | [7] 5.65 µM | [11] 15.8 µM | [16] 6.45 µM
inactive: [1] | [3] | [5] | [6] | [8] | [9] | [10] | [12] | [13] | [14] | [15] | [17] | [18] | [19]

CNC(=O)ON=CC(C)(C)SC
active: [18] 1.35 µM
inactive: [1] | [2] | [3] | [4] | [5] | [6] | [7] | [8] | [9] | [10] | [11] | [12] | [13] | [14] | [15] | [16] | [17] | [19]
